# Compound activity (PubChem)
# Pf Dd2 inh: P. falciparum Dd2 growth inhibitors, primary screen, SYBR Green fluorescence, single dose replicates; 72 h; stronger effect = lower value; activity change, % at 10 µM; 94,000 compounds, 2.3% hits; AID 1159554, 2015; in the data active = activity change below about -80%; inconclusive = no clear call, values can overlap the other calls
# C diff HTS: C. difficile growth inhibitors, primary screen, HTS; 86,000 compounds, 0.25% hits; Clostridium difficile clinical isolate growth, OD600, 24 h; stronger effect = lower value; growth activity, negative = inhibition, % at 16 µg/mL (by protocol); AID 1259249, 2017;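 active = mean growth activity at or below -80% and every replicate also at or below -80%; inconclusive = mean at or below -80% but some replicate above -80%; inactive = mean growth activity above -80%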;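 note: 0% = DMSO wells and -100% = levofloxacin 16 µg/mL wells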
# T cruzi growth-1: T. cruzi intracellular proliferation inhibitors, primary screen, cell-based, beta-gal Tulahuen parasites, NIH3T3 host, luminescence; T. cruzi beta-gal in NIH3T3, GalScreen luminescence, 90 h; AID 624255, 2012; inhibition, % at 8.34 µM; 77,000 compounds, 5.9% hits;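 active = mean inhibition above about 93%, with at least 55% of replicates each passing it, limit read from the data, passing the limit was not always enough; inconclusive = only one of those two conditions holds; inactive = neither condition holds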
# T cruzi growth-2: T. cruzi intracellular proliferation inhibitors, confirmation, cell-based, NIH3T3 host, beta-gal parasite, luminescence, cherry-pick; shares compounds with T cruzi growth-1; T. cruzi beta-gal in NIH3T3, GalScreen luminescence, 90 h; inhibition, % at 8.35 µM; 5,600 compounds, 72% hits;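 active = mean replicate inhibition above about 95% and at least 55% of replicates individually reaching it, limit read from the data; inconclusive = only one of the two criteria is met; inactive = neither criterion is met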
# T cruzi growth-3: inhibitors of intracellular T. cruzi replication, confirmation, NIH3T3 host cells, beta-gal parasites, cherry-pick, set 2. inhibition, % at 2.09 µM. AID 651740, 2012. T. cruzi beta-gal in NIH3T3, GalScreen luminescence, 90 h. shares compounds with T cruzi growth-1. 5,600 compounds, 21% hits;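 active = mean inhibition above about 95%, with at least 55% of replicates also reaching it, limit read from the data; inconclusive = meets just one of the two conditions; inactive = meets neither condition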;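 note: plate controls were neutral control median for no effect and positive control median for full effect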
# 3T3 cytotox: cytotoxicity in mouse NIH/3T3 fibroblasts, confirmation, cytotoxicity control for T. cruzi proliferation inhibitor project, cell-based, cherry-pick, single point; shares compounds with T cruzi growth-1; NIH/3T3 viability, CellTiter-Glo ATP luminescence, 90 h; cytotoxicity (signal decrease), % at 8.35 µM; 5,600 compounds, 14% hits; AID 651742, 2012;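 active = mean signal decrease across replicates above about 35% based on untreated-well scatter, with enough replicates individually passing, limit read from the data; inconclusive = no rule stated though some were filed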;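 note: 0% = median of neutral control wells and 100% = median of positive control wells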
# NIH3T3 tox 2: NIH/3T3 fibroblast cytotoxicity, confirmation, cytotoxicity control, cell-based, cherry-pick, single point, set 2; shares compounds with T cruzi growth-1; NIH/3T3 viability, CellTiter-Glo ATP luminescence, 90 h; inhibition, % at 24.9 µM; 5,600 compounds, 56% hits; AID 651744, 2012;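 active = mean loss of cell viability signal at or above a set limit, and enough replicates individually reaching it; inconclusive = meets only the mean limit or only the replicate share; inactive = meets neither condition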;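 note: 0% = median of neutral control wells and 100% = median of positive control wells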
# * hit, by the source's call; u = inconclusive; x = not tested or not shown. An excerpt weighted towards active compounds, which were near 6.7% of everything screened.
SMILES,Pf Dd2 inh,C diff HTS,T cruzi growth-1,T cruzi growth-2,T cruzi growth-3,3T3 cytotox,NIH3T3 tox 2
C[C@H]1CN([C@@H](C)CO)S(=O)(=O)c2ccc(C#Cc3ccccc3)cc2O[C@@H]1CN(C)S(=O)(=O)c1cn(C)cn1,-86.9*,-9.0,u,111.5*,54.4,41.0*,36.0*
CC=Cc1ccc2n(c1=O)C[C@H]1[C@H](CO)[C@@H](C(=O)NCCC)[C@@H]2N1C(=O)c1ccncc1 (mixture of isomers),4.9,1.8,x,x,x,x,x
C[C@@H]1CCCCO[C@@H](CN(C)C(=O)Nc2ccc(F)cc2)[C@@H](C)CN([C@H](C)CO)C(=O)c2cc(NS(=O)(=O)c3ccc(Cl)cc3)ccc2O1,-13.0,x,x,x,x,x,x
C[C@H](CO)N1C[C@H](C)[C@H](CN(C)Cc2ccc(C(F)(F)F)cc2)Oc2ccc(NC(=O)c3ccncc3)cc2CC1=O,6.2,3.0,66.0,x,x,x,x
Cc1ccc(-c2ccc([C@@H]3[C@H](CO)N4CCCCN(C(=O)Nc5ccccc5)C[C@@H]34)cc2)cc1,-9.2,-91.7*,u,104.7*,106.1*,119.8*,104.9*
CCc1csc(N2[C@H](C#N)[C@H](c3ccc(C4=CCCC4)cc3)[C@H]2CO)n1,-28.5,3.7,102.5*,103.3*,28.8,-5.0,20.1
COc1cccc(-c2ccc3c(c2)O[C@H](CN(C)C(=O)c2ccccc2F)[C@H](C)CN([C@H](C)CO)S3(=O)=O)c1,-49.9,-3.6,108.5*,105.3*,77.4,45.1*,74.2*
C[C@@H]1CCCCO[C@@H](CN(C)Cc2ccccc2)[C@H](C)CN([C@H](C)CO)C(=O)c2cc(NC(=O)Nc3ccc4c(c3)OCO4)ccc2O1,-79.1,8.8,94.6,x,x,x,x
COc1cccc(NC(=O)N(C)C[C@H]2Oc3ncc(C#Cc4ccncc4)cc3C(=O)N([C@@H](C)CO)C[C@@H]2C)c1,25.9,-5.5,x,x,x,x,x
C[C@H]1CN([C@@H](C)CO)C(=O)c2cc(C#CCN(C)C)cnc2O[C@H]1CN(C)C(=O)c1cccc(F)c1,6.8,1.6,-8.2,x,x,x,x
COc1ccc(NC(=O)Nc2ccc3c(c2)C(=O)N([C@@H](C)CO)C[C@@H](C)[C@@H](CN(C)C)OCCCC[C@H](C)O3)cc1,-16.6,-1.8,27.3,x,x,x,x
CN(C)CC(=O)N1[C@H](C#N)[C@@H](c2ccc(C#CC3CCCCC3)cc2)[C@H]1CO,-20.8,0.2,109.1*,106.9*,72.8,1.4,101.6*
C[C@@H]1CN([C@@H](C)CO)C(=O)Cc2cc(NC(=O)Cc3cn(C)c4ccccc34)ccc2O[C@H]1CN(C)C(=O)Nc1ccc2c(c1)OCO2,-3.3,0.5,7.5,x,x,x,x
CCCNC(=O)Nc1ccc2c(c1)C(=O)N(C)C[C@@H](OC)[C@@H](C)CN(C(=O)C1CCOCC1)[C@@H](C)CO2,-23.1,x,3.3,x,x,x,x
COc1ccccc1-c1cccc(-c2nc(C(=O)Nc3nccs3)cc3c2[C@@H](CCO)N(C(C)=O)C3)c1,-68.9,5.3,x,x,x,x,x
Cc1ccc(S(=O)(=O)N(C)C[C@@H]2Oc3cc(C4=CCCC4)ccc3S(=O)(=O)N([C@H](C)CO)C[C@H]2C)cc1,-72.9,0.5,x,x,x,x,x
C[C@H](CO)N1C[C@H](C)[C@H](CN(C)C(=O)Nc2ccccc2)Oc2ccc(NC(=O)Nc3ccc(C(F)(F)F)cc3)cc2C1=O,-16.5,4.8,x,x,x,x,x
CC(C)NC(=O)N1[C@@H](CO)[C@H](c2ccccc2)[C@@H]1CNC(=O)CN(C)C,8.7,-3.5,37.7,x,x,x,x
C[C@@H]1CCCCO[C@@H](CN(C)C)[C@H](C)CN([C@@H](C)CO)C(=O)c2cc(NC(=O)Nc3ccc(F)cc3)ccc2O1,33.0,5.3,0.1,x,x,x,x
O=C(NCC[C@H]1CC[C@H](NC(=O)C2CCC2)[C@@H](CO)O1)c1cnccn1,4.9,x,52.0,x,x,x,x
C[C@H](NC(=O)C[C@H]1CC[C@@H](NC(=O)Nc2ccc3c(c2)OCO3)[C@@H](CO)O1)c1ccccc1,16.4,x,17.0,x,x,x,x
C[C@H](CO)N1C[C@H](C)[C@@H](CN(C)Cc2ccccc2)Oc2cc(-c3ccccc3)ccc2S1(=O)=O,-40.7,15.1,66.8,x,x,x,x
Cc1cccc(-c2ccc([C@H]3[C@@H](CO)N4CCCCN(C(=O)c5ccc6c(c5)OCO6)C[C@@H]34)cc2)c1,9.3,-4.6,u,110.8*,99.1*,u,90.2*
Cc1ccccc1S(=O)(=O)N1CC[C@@H]2[C@@H](CO)N(C)c3ccc(Br)cc3[C@@H]21,-17.0,2.7,u,99.9*,34.8,-1.9,106.0*
COc1ccc(-c2ccccc2[C@@H]2[C@@H](C#N)N(C(=O)C3CC3)[C@H]2CO)cc1,4.3,-8.7,x,x,x,x,x
SMILES,Pf Dd2 inh,C diff HTS,T cruzi growth-1,T cruzi growth-2,T cruzi growth-3,3T3 cytotox,NIH3T3 tox 2
Cc1ccc(-c2cnc3c(c2)C(=O)N([C@@H](C)CO)C[C@H](C)[C@H](CN(C)Cc2ccccc2F)O3)cc1,-30.4,3.5,99.7*,106.9*,31.8,8.8,44.5*
CCNC(=O)C[C@@H]1CC[C@@H]2[C@@H](COc3ccc(NC(=O)C4CCOCC4)cc3C(=O)N2C)O1,6.4,1.4,-37.2,x,x,x,x
C[C@@H]1CCCCO[C@@H](CN(C)Cc2ccc3c(c2)OCO3)[C@H](C)CN([C@@H](C)CO)C(=O)c2cc(NC(=O)Nc3ccc(C(F)(F)F)cc3)ccc2O1,-59.7,-69.5,u,98.9*,110.7*,31.5,53.2*
C[C@H](CO)N1C[C@H](C)[C@@H](CN(C)CC2CCCC2)Oc2cc(C3=CCCCC3)ccc2S1(=O)=O,-50.6,6.0,105.9*,97.3*,76.8,13.5,103.4*
CN1C(=O)c2cc(NC(=O)c3ccc(Cl)cc3)ccc2OC[C@@H]2O[C@@H](CC(=O)NCc3cccc(F)c3)CC[C@@H]21,1.2,4.5,103.4*,103.5*,34.3,32.3,60.9*
COc1ccccc1C#Cc1ccc2c(c1)[C@H]1[C@H](CCN1C(=O)c1ccncc1)[C@@H](CO)N2,-21.9,57.0,x,x,x,x,x
COc1ccc(S(=O)(=O)Nc2cccc3c2O[C@H](CN(C)Cc2ccc(C(=O)Nc4ccccc4N)cc2)[C@@H](C)CN([C@H](C)CO)C3=O)cc1,-31.2,-2.9,83.8,x,x,x,x
